The sample as a whole holds a higher share of hits than the screen did.
Pf apPOL block = Pf-apPOL inhibitors, biochemical, fluorescence; Recombinant Pf-apPOL, molecular beacon fluorescence, 1.5 h; hit rate 0.25% among 210,000; inhibition, % at 10 µM
mHTT CaM bind = mutant huntingtin-calmodulin interaction inhibitors – biochemical, AlphaScreen, primary screen; hit rate 3.6% among 190,000; inhibition, % at 15 µM; P42858; AlphaScreen His-mHTT/GST-CaM binding, luminescence
Target sequence (P42858 whole entry, looked up, change not shown): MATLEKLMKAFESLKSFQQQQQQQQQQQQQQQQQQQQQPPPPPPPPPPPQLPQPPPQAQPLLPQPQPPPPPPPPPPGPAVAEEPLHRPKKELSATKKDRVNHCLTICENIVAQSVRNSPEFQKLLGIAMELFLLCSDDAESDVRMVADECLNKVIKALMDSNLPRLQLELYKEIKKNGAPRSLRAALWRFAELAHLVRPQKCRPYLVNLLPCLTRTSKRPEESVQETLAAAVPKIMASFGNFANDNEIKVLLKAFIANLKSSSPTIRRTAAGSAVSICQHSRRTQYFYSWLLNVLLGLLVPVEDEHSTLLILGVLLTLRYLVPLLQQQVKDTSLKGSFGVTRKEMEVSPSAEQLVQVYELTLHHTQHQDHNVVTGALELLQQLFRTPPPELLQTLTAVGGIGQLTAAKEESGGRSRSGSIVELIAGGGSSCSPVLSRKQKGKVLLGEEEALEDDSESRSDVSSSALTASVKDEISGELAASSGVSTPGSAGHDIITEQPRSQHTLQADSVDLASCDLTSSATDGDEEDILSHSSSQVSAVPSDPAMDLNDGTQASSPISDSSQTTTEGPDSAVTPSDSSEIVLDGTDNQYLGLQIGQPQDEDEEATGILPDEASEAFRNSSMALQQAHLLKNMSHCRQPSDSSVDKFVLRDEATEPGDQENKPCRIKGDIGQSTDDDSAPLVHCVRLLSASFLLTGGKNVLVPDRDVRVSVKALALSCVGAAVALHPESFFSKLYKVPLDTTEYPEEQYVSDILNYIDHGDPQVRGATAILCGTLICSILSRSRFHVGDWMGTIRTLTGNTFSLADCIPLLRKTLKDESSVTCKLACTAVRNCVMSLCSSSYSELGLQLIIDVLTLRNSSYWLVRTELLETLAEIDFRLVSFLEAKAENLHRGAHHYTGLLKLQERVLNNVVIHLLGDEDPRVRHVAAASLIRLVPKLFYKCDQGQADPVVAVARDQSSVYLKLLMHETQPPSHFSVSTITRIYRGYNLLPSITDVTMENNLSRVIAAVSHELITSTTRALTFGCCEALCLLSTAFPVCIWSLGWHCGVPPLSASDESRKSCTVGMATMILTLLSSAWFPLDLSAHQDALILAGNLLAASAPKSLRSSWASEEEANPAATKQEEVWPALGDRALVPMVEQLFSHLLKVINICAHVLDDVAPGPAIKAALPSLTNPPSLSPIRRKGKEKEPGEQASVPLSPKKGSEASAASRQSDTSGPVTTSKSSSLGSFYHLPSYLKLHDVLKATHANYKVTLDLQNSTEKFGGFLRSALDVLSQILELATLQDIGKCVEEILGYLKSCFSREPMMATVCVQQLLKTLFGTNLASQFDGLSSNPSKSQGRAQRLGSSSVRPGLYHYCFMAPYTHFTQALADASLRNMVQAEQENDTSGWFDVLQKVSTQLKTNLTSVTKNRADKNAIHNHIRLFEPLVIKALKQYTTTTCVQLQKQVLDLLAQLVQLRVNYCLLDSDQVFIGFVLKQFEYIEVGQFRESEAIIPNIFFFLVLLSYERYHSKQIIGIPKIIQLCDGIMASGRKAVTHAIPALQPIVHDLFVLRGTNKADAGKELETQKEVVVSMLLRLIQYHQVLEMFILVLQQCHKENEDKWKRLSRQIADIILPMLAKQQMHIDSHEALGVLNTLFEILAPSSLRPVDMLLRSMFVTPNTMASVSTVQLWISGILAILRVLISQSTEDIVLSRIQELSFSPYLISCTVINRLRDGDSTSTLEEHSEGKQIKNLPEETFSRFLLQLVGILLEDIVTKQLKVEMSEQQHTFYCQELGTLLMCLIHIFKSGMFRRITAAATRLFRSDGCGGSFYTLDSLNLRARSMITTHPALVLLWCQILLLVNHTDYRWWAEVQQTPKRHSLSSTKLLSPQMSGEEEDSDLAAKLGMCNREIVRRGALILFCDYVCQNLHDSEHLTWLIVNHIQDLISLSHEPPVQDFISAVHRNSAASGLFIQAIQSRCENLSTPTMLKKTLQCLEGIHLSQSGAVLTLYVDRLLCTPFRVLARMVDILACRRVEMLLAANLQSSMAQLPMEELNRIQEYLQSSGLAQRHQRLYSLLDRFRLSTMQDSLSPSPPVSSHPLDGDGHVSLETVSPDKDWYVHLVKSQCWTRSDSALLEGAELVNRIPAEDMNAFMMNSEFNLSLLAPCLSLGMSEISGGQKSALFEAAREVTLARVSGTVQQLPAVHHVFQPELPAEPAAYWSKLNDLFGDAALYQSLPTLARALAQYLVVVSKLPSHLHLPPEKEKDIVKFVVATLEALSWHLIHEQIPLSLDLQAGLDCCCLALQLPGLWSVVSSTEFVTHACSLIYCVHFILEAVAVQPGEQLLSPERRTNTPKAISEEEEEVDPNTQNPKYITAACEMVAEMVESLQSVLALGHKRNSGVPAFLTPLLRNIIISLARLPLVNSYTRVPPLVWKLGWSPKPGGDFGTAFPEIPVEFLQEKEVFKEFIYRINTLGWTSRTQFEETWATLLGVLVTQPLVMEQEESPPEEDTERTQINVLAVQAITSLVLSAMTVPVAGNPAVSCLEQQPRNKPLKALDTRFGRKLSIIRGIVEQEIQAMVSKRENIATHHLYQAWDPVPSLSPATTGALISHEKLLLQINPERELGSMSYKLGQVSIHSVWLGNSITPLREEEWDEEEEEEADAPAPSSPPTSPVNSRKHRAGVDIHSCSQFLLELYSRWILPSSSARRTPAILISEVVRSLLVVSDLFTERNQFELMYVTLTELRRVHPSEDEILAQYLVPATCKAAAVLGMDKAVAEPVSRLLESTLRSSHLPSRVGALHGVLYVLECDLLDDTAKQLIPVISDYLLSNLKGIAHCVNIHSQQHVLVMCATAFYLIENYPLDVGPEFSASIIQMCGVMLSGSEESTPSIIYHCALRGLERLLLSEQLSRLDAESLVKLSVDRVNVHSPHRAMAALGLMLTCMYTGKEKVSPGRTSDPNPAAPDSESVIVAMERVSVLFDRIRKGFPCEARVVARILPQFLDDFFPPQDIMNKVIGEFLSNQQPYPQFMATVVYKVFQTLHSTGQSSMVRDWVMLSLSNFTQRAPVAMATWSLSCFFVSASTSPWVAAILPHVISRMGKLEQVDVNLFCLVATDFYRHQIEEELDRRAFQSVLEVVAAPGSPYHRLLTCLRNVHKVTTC
Each line names hits and unclear results; the compound was inactive in the other large screens. Cut-off read from the data, not from the text of the source: active = inhibition above about 50%; inactive = the rest.

CC(=O)N1CCc2c(sc(NC(=O)c3sc4ccccc4c3Cl)c2C#N)C1	mHTT CaM bind 61
COc1cccc(C2=NC(C)(C)NC(c3cc(Cl)ccc3O)C2)c1 (configuration not stated)	mHTT CaM bind 100
Oc1ccc(COCc2ccccc2)c2cccnc12	mHTT CaM bind 99
O=C(NCc1nnc2n1CCCC2)c1ccccn1	none
CCCCN(CC)S(=O)(=O)c1ccc(C(=O)Nc2nnc(-c3ccccc3OC)o2)cc1	mHTT CaM bind 52
CCCC(=O)N1CCc2cn(CC(C)C)c3cccc(c23)C1	mHTT CaM bind 53
O=C(COc1ccccc1F)N1CC(c2nc(-c3ccccc3)no2)C1	none
C=CCN1C(=O)C2(NC(=O)c3ccccc3N2)c2ccccc21 (configuration not stated)	none (no result: Pf apPOL block)
COc1ccc(NC(NC(=O)c2ccc([N+](=O)[O-])cc2)C(Cl)(Cl)Cl)cc1 (configuration not stated)	mHTT CaM bind 53
Cc1ccc(-c2nc3cc(N)ccc3o2)cc1C	none
COc1cc(/C=C2\C(=O)ON=C2C)ccc1OCc1ccccc1F	none
O=[N+]([O-])C1CS(=O)(=O)C=C1N1CCOCC1 (configuration not stated)	none
COc1ccc(CN2CCc3nc(N4CCCC4)ncc3C2)c(OC)c1	mHTT CaM bind 99
CCC(CC)C(=O)N1CCc2c(c(C(=O)NCc3ccc(Cl)cc3)nn2C)C1	mHTT CaM bind 71
CCNC(=O)C1CCN(c2nc3ccc(-c4cccc(F)c4)nc3s2)CC1	none
O=c1[nH]c(-c2ccc(Br)cc2)cn1-c1ccc(Cl)cc1	mHTT CaM bind 63
CC(=O)Nc1ccc(S(=O)(=O)Nc2ccc(S(=O)(=O)Nc3ccc(C)c(C)c3)cc2)cc1	none
Cc1ccc2c(c1)NC(=O)C(C(=O)Nc1ccc(Cl)cc1F)O2 (configuration not stated)	none
COc1ccc(C2=NC3(CCCCCC3)N(CC(=O)Nc3ccc(Cl)cc3)C2=O)cc1	mHTT CaM bind 90
COc1c(C(=O)N2CCN(c3ccccc3)CC2)sc2cccc(F)c12	mHTT CaM bind 64
O=C(C1CCN(c2cncnc2N2CCOCC2)CC1)N1CCN(c2ccccc2)CC1	none
O=c1c2ccccc2c(-c2ccc(Cl)cc2)nn1-c1cc(N2CCNCC2)ccc1[N+](=O)[O-]	mHTT CaM bind 98
Cc1ccc(N2C(=O)CCS2(=O)=O)cc1S(=O)(=O)Nc1cccc2cccnc12	mHTT CaM bind 75
O=C1CCCC(=O)N1c1ccc(N2CCC(O)(c3cccc(C(F)(F)F)c3)CC2)c([N+](=O)[O-])c1	mHTT CaM bind 93.0
Cc1ccc2[nH]c3c(c2c1)CCC1C3=NNC1c1ccco1 (configuration not stated)	mHTT CaM bind 79
O=C(/C=C/c1ccccc1)Nc1c2c(nn1-c1cccc(Cl)c1)CSC2	mHTT CaM bind 53.0
COc1cc(Cl)cc(/C=C2\C(=O)NN(c3ccc(C)c(C)c3)C2=O)c1O	none
Cc1cccc2sc(N(CCCN(C)C)C(=O)c3ccccc3Br)nc12	mHTT CaM bind 96
CCOc1ccc(-n2c(SCC(=O)NCC3CCCO3)nc3n[nH]c(C)c3c2=N)cc1 (configuration not stated)	none
CN1CCN(c2ccc3c(c2)Oc2ccccc2CN(Cc2cn(Cc4ccc(C(F)(F)F)cc4)nn2)S3(=O)=O)CC1	mHTT CaM bind 72
COC(=O)C(C(C)=O)(N1CCOCC1)N1CCOCC1	none (no result: Pf apPOL block)
Cn1nc(-c2nc(-c3ccc(F)cc3)no2)c2c1CCN(C(=O)c1ccc(F)cc1)C2	none
Cc1ccc(CN2C(=O)c3cccnc3C2=O)cc1	none
COc1ccccc1N1CCN(C(=O)c2cn(-c3ccc(F)cc3F)c(=O)c3ccccc23)CC1	none
Cc1cccc(C(=O)N2CCc3c(c(C(=O)NCc4ccc(F)cc4)nn3C)C2)c1	mHTT CaM bind 73
COc1ccc(C(Nc2ccccn2)c2ccc3ccc(C)nc3c2O)cc1C (configuration not stated)	mHTT CaM bind 81.0
O=C(Nc1ccc2c(c1)OCCO2)c1cccc(C(=O)Nc2ccc3c(c2)OCCO3)n1	none
COc1ccc(N2CC(c3nnc(NC(=O)Cc4cccs4)o3)CC2=O)cc1 (configuration not stated)	mHTT CaM bind 65.5
CS(=O)(=O)N(CC(=O)NC1CCCCC1)c1cc(C(F)(F)F)ccc1Cl	none
O=C1C2C3C=CC(C4CC34)C2C(=O)N1c1ccc([N+](=O)[O-])cc1Br (configuration not stated)	none
Cn1c(C2CCN(C(=O)c3ccc(C(F)(F)F)cc3)C2)nc2ccncc21 (configuration not stated)	none
CCCn1ccc2oc(C)c(C(=O)N3CCN(c4ccccc4F)CC3)c2c1=O	none
COc1cc(/C=C(\C#N)c2nc3ncc(Br)cc3[nH]2)ccc1O	mHTT CaM bind 55
Cc1cccc(C2NC(=O)c3c(sc(C)c3C)N2)c1O (configuration not stated)	none
CN1C(=O)NC2(CCN(C(=O)C3c4ccccc4Oc4ccccc43)CC2)C1=O	none
COc1ccc(-c2cc(=O)c3cc(NC(=O)c4cc(OC)c(OC)c(OC)c4)ccc3o2)cc1	none
CCCC(=O)Nc1cccc(S(=O)(=O)c2cccc(NC(=O)CCC)c2)c1	none
COc1ccc(C2=C(Nc3ccc(C(N)=O)cc3)c3ccccc3C2=O)cc1	none
COCc1ccc(-c2c(-c3ccccc3OC)sc3ccccc23)cc1	none
Cc1nn(-c2ccc(Cl)cc2)c(C)c1C(=O)NCC(C)C	none
Cc1c(C(=O)NCCC(C)C)oc2ccc(S(=O)(=O)N3CCCC3)cc12	none
Cc1ccc(N(CC(=O)NCc2cccnc2)S(=O)(=O)c2ccccc2)cc1C	none
COc1cccc(C2CC(c3cccc(Br)c3)Nc3ncnn32)c1 (configuration not stated)	none
COc1ccc(C2C=C(c3cccc(Br)c3)Nc3nnnn32)cc1OC (configuration not stated)	mHTT CaM bind 65.0
CC(Oc1ccccc1)C(=O)N1CCc2c(c(C(=O)NCc3ccccc3)nn2C)C1 (configuration not stated)	mHTT CaM bind 55
CCN1CCN(C(=O)C2CCc3sc(C(=O)N(CC)CC)cc3C2)CC1 (configuration not stated)	none
O=C(NCc1cccnc1)c1cccc(CN2C(=O)CSc3ccccc32)c1	mHTT CaM bind 92.1
CCN(CC)S(=O)(=O)c1cc(-c2n[nH]c(=O)c3ccccc23)ccc1C	none
CC1(C)CC(=C2C(=O)c3ccccc3C2=O)C=C2c3ccccc3C(=O)C21 (configuration not stated)	mHTT CaM bind 65.0
O=C1C=C(N2CCN(C(=O)c3ccccc3)CC2)C2(CCCCC2)O1	none
O=C(CCC1CCCCC1)Nc1ccccc1Cl	none
Cc1ccc(-c2nc(C=Nc3ccccn3)c(O)o2)cc1	none
O=C(c1cc2ccccc2[nH]1)N1CCC2(C1)NC(=O)N(Cc1ccc(Cl)cc1)C2=O (configuration not stated)	none
CC1(C)CC(CCN(Cc2ccccc2)C(=O)c2ccco2)(c2ccccc2)CCO1 (configuration not stated)	none
N#CC1=C(N)SC(N)=C(C#N)C1c1cccc2ccccc12	none
O=C(Nc1nc(-c2ccc(F)cc2)cs1)c1ccc(S(=O)(=O)N2CCOCC2)cc1	none
CCc1ccc(NC(=O)N2CC(CC)Oc3ccccc32)cc1 (configuration not stated)	none
O=C(c1cc2ccccc2[nH]1)N1CCC(c2noc(-c3ccccc3)n2)CC1	none
